Compounds without any hit were thinned out: in the full panel of roughly 83,000, 20% have a hit.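 Method: cells in 96-well plates; compound added at one concentration; 48 h incubation; percent growth measured; values under 10 scored active.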 Values without a mark were called inactive. Activity calls are given as the source filed them.

For the first assay, the system named is SK-OV-3 ovarian. Put plainly: NCI-60 one-dose screen, 48 h (100 = growth as untreated, 0 = no growth, -100 = all killed). The conditions noted are these: 10 µM unless noted.
Consider `Cc1ccc(S(=O)(=O)N2CCN(C(=O)CSc3nc4ccc(C)cc4[nH]3)CC2)cc1`, for which the growth was 114%.

Regarding `CCOc1cc(/C=C/C(=O)C(C(=O)/C=C/c2ccc(OC(=O)CNc3nc4ccccc4[nH]3)c(OCC)c2)C(=O)CNc2nc3ccccc3[nH]2)ccc1OC(=O)CNc1nc2ccccc2[nH]1`, the growth is 29.4%.

As to `O=C(Nc1nc2ccc(OC(F)(F)F)cc2s1)c1ccc(F)cc1`, the growth is 4.63% (active).

Turning to `O=C(/C=C/c1ccc([N+](=O)[O-])cc1)c1ccc2c3c(cccc13)CC2`, the growth was 91.4%.

`O=C(Nc1ccc(Cl)cc1)Nc1nc2ccc(OC(F)(F)F)cc2o1`: the growth is 103%.

With `O=C(/C=C/c1c(-c2ccccc2)[nH]c2ccccc12)S(=O)(=O)c1ccccc1`, the growth was 89.5%.

Turning to `Clc1ccc2nc(CI)c(CI)nc2c1`, the growth is 98.8%.

With `FC(F)(F)c1cc(-c2nnc3n2N=C(N2CCCC2)CS3)cc(C(F)(F)F)c1`, the growth is 21%.

`Clc1ccc(C2c3ccccc3-c3nccn32)c(Cl)c1` (stereo not drawn): the growth is 84.7%.

As for `COC(=O)c1c(NC(=O)CSc2nnnn2-c2ccc(OC)cc2)sc(C)c1C`, the growth is 95.9%.

In the case of `O=[N+]([O-])c1ccc(NS(=O)(=O)c2ccc(Cl)c(Cl)c2)cc1`, the growth is 94.3%.

Regarding `O=C(O)C1CCN(S(=O)(=O)c2ccc(-c3ccccc3)cc2)CC1`, the growth was 111%.

Consider `O=C1/C=C/[C@@H](O)[C@@H]2C[C@@H](O)C[C@H]2/C=C/CCC[C@H](CO)O1`, for which the growth is 50.7%.

For `COc1ccc(N2CCN(CC(=O)N3CCN(c4nnc(-c5ccccc5)c(-c5ccccc5)n4)CC3)CC2)cc1`, the growth is 80.7%.

Regarding `O=C1/C(=C/c2ccc(F)cc2)Cc2ccccc21`, the growth was 110%.

Take `CCN(CC)CCOCC[C@H]1CC[C@H]2[C@@H]3[C@H](C)Cc4cc(OS(N)(=O)=O)ccc4[C@H]3CC[C@]12C`: the growth is -94.8% (active).

As to `COc1cc(-c2n[nH]nc2-c2ccccn2)cc(OC)c1OC`, the growth is 98.5%.

`Cc1cc(C)c2c(N)c3cccc(C)c3nc2n1`: the growth is 2.68% (active).

As to `Cc1c2oc3c(C)ccc(C(=O)OC(C)C4NC(=O)C(C(C)C)N(C)C(=O)CN(C)C(=O)C5CCCN5C(=O)C(C(C)C)NC4=O)c3nc-2c(C(=O)OC(C)C2NC(=O)C(C(C)C)N(C)C(=O)CN(C)C(=O)C3CCCN3C(=O)C(C(C)C)NC2=O)c(N)c1=O` (stereo not drawn), the growth is 22.5%.

`N[C@H](CS)C(=O)O`: the growth was 107%.

Turning to `CCCCCCCCCCN1CCC(N2CCCCC2)CC1`, the growth was 20.9%.

With `CCCCc1ccc(C(N)=O)nc1`, the growth was 99.5%.

Regarding `O=C(CN1CCN(c2ccc(Cl)cc2)CC1)N1CCN(c2nnc(-c3ccc(Cl)cc3)c(-c3ccc(Cl)cc3)n2)CC1`, the growth was 111%.

Take `COc1ccc2c(=O)c(OC)c(-c3cc(OC)c(OC)c(OC)c3)oc2c1`: the growth is 114%.

For the compound `O=Nc1c2cccnc2n2nnc3ccc(Cl)cc3c12`, the growth is 92.2%.

On to `CC(=O)/C(=C/c1ccc(Cl)cc1)C(=O)c1ccccc1`, for which the growth was 101%.

Consider `C[C@H]1C(=O)N2c3ccccc3[C@@]3(O)C[C@@H](n4cnc5ccccc5c4=O)C(=O)N1[C@@H]23`, for which the growth is 104%.

In the case of `O=C(CN1CCN(c2ccc(Cl)cc2)CC1)N1CCN(c2nnc(-c3ccccc3)c(-c3ccccc3)n2)CC1`, the growth is 85%.

`CCCCCCCCCCCCC1CCCC(C)C1` (stereo not drawn): the growth was 99.7%.

For `[N-]=[N+]=NCc1cccc(/C(O)=C/C(=O)C(=O)O)c1`, the growth is 107%.

For the compound `COc1cccc(N2CCN(CC(=O)N3CCN(c4nnc(-c5ccc(Cl)cc5)c(-c5ccc(Cl)cc5)n4)CC3)CC2)c1`, the growth was 95.6%.

For the compound `COc1ccc(C(=O)/C=C/c2ccc(C)cc2)cc1OC`, the growth was 97.7%.

Take `CCOC(=O)c1cnc2c(C)cc(C)cc2c1NCCCN(C)C`: the growth is 38.6%.

In the case of `CN(C)CCCNc1nn2c(=O)c3ccccc3nc2c2ccccc12`, the growth was 54.6%.

As to `COc1cc(C(=O)c2cc3c(cc2C)OCO3)cc(OC)c1OC`, the growth was 11.1%.

Consider `Cc1cc(C(=O)Nc2ccc3cc(CN4CCOCC4)ccc3n2)c(C)n1-c1ccccc1`, for which the growth is 81.1%.

Regarding `Cc1sc2nc3c4ccccc4c(NCCCN(C)C)nn3c(=O)c2c1C`, the growth was 65.7%.

For the compound `CCN(CC)c1ccc(C(=C2C=CC(=[N+](CC)Cc3cccc(S(=O)(=O)O)c3)C=C2)c2ccc(N(CC)Cc3cccc(S(=O)(=O)O)c3)cc2)cc1`, the growth is 85.3%.

Regarding `COc1ccc(N2CCN(CC(=O)N3CCN(c4nnc(-c5ccc(Cl)cc5)c(-c5ccc(Cl)cc5)n4)CC3)CC2)cc1`, the growth is 99.5%.

Another assay relates to IGROV1 ovarian. Described as above. The conditions noted are these: 10 µM unless noted.
Take `CCOc1cc(/C=C/C(=O)C(C(=O)/C=C/c2ccc(OC(=O)CNc3nc4ccccc4[nH]3)c(OCC)c2)C(=O)CNc2nc3ccccc3[nH]2)ccc1OC(=O)CNc1nc2ccccc2[nH]1`: the growth was -33.2% (active).

Consider `COc1ccc(CC(=O)Nc2nn3c(-c4cc(C(F)(F)F)cc(C(F)(F)F)c4)nnc3s2)cc1`, for which the growth was 59.9%.

For `O=C(Nc1nc2ccc(OC(F)(F)F)cc2s1)c1ccc(F)cc1`, the growth was 31.1%.

Take `O=C(Nc1ccc(Cl)cc1)Nc1nc2ccc(OC(F)(F)F)cc2o1`: the growth is 130%.

Turning to `O=C(/C=C/c1c(-c2ccccc2)[nH]c2ccccc12)S(=O)(=O)c1ccccc1`, the growth is 51.8%.

Take `Clc1ccc(C2c3ccccc3-c3nccn32)c(Cl)c1` (stereo not drawn): the growth was 77.1%.

Take `O=C1/C=C/[C@@H](O)[C@@H]2C[C@@H](O)C[C@H]2/C=C/CCC[C@H](CO)O1`: the growth is 49.9%.

For the compound `O=C1/C(=C/c2ccc(F)cc2)Cc2ccccc21`, the growth was 105%.

Turning to `COc1cc(-c2n[nH]nc2-c2ccccn2)cc(OC)c1OC`, the growth was 78.2%.

Turning to `Cc1cc(C)c2c(N)c3cccc(C)c3nc2n1`, the growth was -38.1% (active).

For `Cc1c2oc3c(C)ccc(C(=O)OC(C)C4NC(=O)C(C(C)C)N(C)C(=O)CN(C)C(=O)C5CCCN5C(=O)C(C(C)C)NC4=O)c3nc-2c(C(=O)OC(C)C2NC(=O)C(C(C)C)N(C)C(=O)CN(C)C(=O)C3CCCN3C(=O)C(C(C)C)NC2=O)c(N)c1=O` (stereo not drawn), the growth is 7.56% (active).

For `O=C(CN1CCN(c2ccc(Cl)cc2)CC1)N1CCN(c2nnc(-c3ccc(Cl)cc3)c(-c3ccc(Cl)cc3)n2)CC1`, the growth was 37.7%.

On to `CC(=O)/C(=C/c1ccc(Cl)cc1)C(=O)c1ccccc1`, for which the growth was 91.6%.

Take `COc1ccc(C(=O)/C=C/c2ccc(C)cc2)cc1OC`: the growth was -18.8% (active).

With `CCOC(=O)c1cnc2c(C)cc(C)cc2c1NCCCN(C)C`, the growth was 5.17% (active).

Turning to `CN(C)CCCNc1nn2c(=O)c3ccccc3nc2c2ccccc12`, the growth was -12.2% (active).

With `Cc1cc(C(=O)Nc2ccc3cc(CN4CCOCC4)ccc3n2)c(C)n1-c1ccccc1`, the growth is 66.4%.

For `Cc1sc2nc3c4ccccc4c(NCCCN(C)C)nn3c(=O)c2c1C`, the growth was 23.4%.

As to `CCN(CC)c1ccc(C(=C2C=CC(=[N+](CC)Cc3cccc(S(=O)(=O)O)c3)C=C2)c2ccc(N(CC)Cc3cccc(S(=O)(=O)O)c3)cc2)cc1`, the growth was 16.1%.
